Test results from ChEMBL document CHEMBL3988442, “University of Dundee, Small-Polar-MMV Screening Library” (2021).
Among all 53,000 compounds or so, about 900 (1.7%) showed an effect of 50% or more. The sample holds strong results, similar compounds and a random draw of the others, so the mix is not that of the screen.

test system: Mycobacterium tuberculosis; assay: Cornell - Phenotypic assay to identify agents that inhibit growth of Mycobacterium tuberculosis; format: functional; design: scale not given: direction of the effect not stated beside the values; settings: 10 mM as filed; unlikely as a test dose

SMILES	Percent Effect [%]
CC(Cn1cncc1-c1cnn(C2CCCCC2)c1)N1CCCCC1.Cl (stereo not drawn)	-3.197
Cc1noc(C)c1CN1CCO[C@H]2CNC[C@H]21.Cl.Cl	71.41
CCOc1ccc(NC(=O)NCc2csc(NC)n2)cc1C	21.98
COCC(NC(=O)c1cnc(-c2ccncc2)nc1)c1ccnn1C (stereo not drawn)	1.357
CN(CCOc1ccccc1F)C1CCOC1=O (stereo not drawn)	-18.35
CC1c2cccn2CCN1C(=O)CCc1nc(-c2ccccc2)no1 (stereo not drawn)	50.68
CCN1CCN(c2ccc(NC(C)c3nc(C(C)C)no3)c(C)c2)CC1 (stereo not drawn)	73.38
COc1cccc(CCC2CCCN(C(=O)c3ccc(OC)o3)C2)c1 (stereo not drawn)	67.76
CC1CCC(NS(=O)(=O)CC(=O)Nc2ccc(N3CCCC3)cn2)CC1 (stereo not drawn)	-5.738
CC(C)C[C@@H]1N[C@H](C(=O)NCC2CC2)Cc2c[nH]c3cccc1c23	40.17
O=C(Nc1cccc(F)c1)NC1CCN(Cc2ccncc2)CC1	26.05
CCN(CC1CCCO1)C(=O)Nc1cccc(N2CCOCC2)c1 (stereo not drawn)	5.45
CCS(=O)(=O)N1C[C@H]2CN(CC3CC3)C(=O)[C@H]2C1	-29.96
Cc1cccc(CN2CCC(C3Nc4ccccc4S(=O)(=O)N3)CC2)n1 (stereo not drawn)	-13.88
O=C(OCc1ccccc1)c1cccc(NC(=O)C2COCCO2)c1 (stereo not drawn)	-2.465
CNc1ncc2c(n1)CN(CCc1ccc(C)cc1)C2=O	8.766
CC(C)(C)c1nc(CN(CCO)Cc2cc(Br)ccc2F)no1	21.92
CNc1nc2c(s1)C(c1ccc(Cl)cc1Cl)CC(=O)N2 (stereo not drawn)	15.33
CC(C)(C)NC(=O)CNC(=O)Nc1cc(-c2ccccc2)ns1	38.08
CCc1cccc(NC(=O)CNc2ccccc2OCCC(=O)OC)c1	45.3
CCc1nccn1C1CCCN(C(=O)c2cccc3c2OCO3)C1 (stereo not drawn)	-43.9
c1ccc(C(NCc2nnc(-c3ccco3)o2)C2CCC2)cc1 (stereo not drawn)	14.05
O=C(O)C1CCCN1c1nc(-c2ccc(Cl)c(Cl)c2)cc(C(F)(F)F)n1 (stereo not drawn)	67.65
CCc1ccc(CN(CCCn2ccnc2)Cc2ccc(C)s2)o1.O=C(O)CC(O)(CC(=O)O)C(=O)O	67.99
CCc1noc(C(C)N2CCN(CC(=O)N3CCOCC3)CC2)n1 (stereo not drawn)	11.6

SMILES	Percent Effect [%]
COc1ccc(OC)c(C2CCN(Cc3nc(C)n4ccccc34)C2)c1 (stereo not drawn)	51.45
COc1cccc(CNCc2ccc(F)cc2Cl)c1O	52.17
CC(C)NC(=O)NCC(Cc1ccc(F)cc1)C(N)=O (stereo not drawn)	-16.75
COCCN(Cc1ccco1)Cc1nc(-c2ccccc2)no1	-9.832
Cc1nc(CNC2CCN(Cc3ccccc3)C2)sc1C (stereo not drawn)	5.497
CC(=O)Nc1nc(C(=O)NC(C)c2ccncc2)cs1 (stereo not drawn)	-46.84
CN(C)CC1(O)CCN(C(=O)Cc2ccc3c(c2)CCCC3)C1 (stereo not drawn)	27.93
O=C(O)C(F)(F)F.O=C(O)C(F)(F)F.c1cc(CN2C[C@@H]3OCCN(CC4CC4)[C@@H]3C2)n[nH]1	4.885
O=C(COc1coc(CN2CCCCCC2)cc1=O)c1ccccc1	-10.82
O=C(Cn1ccnc1)N1CCCC(OCc2cccnc2)C1 (stereo not drawn)	-41.24
COCc1nc(C(=O)N2CCCC2c2noc(C)n2)cs1 (stereo not drawn)	-28.82
Cc1nc(NCc2ccc(C)o2)cc(C2CCNCC2)n1	-17.21
CCCN1CCN(C(=O)Nc2ccccc2Cl)[C@H]2CS(=O)(=O)C[C@H]21	2.165
Cc1cc(-c2ccnn2C)nc(C2CCN(S(C)(=O)=O)CC2)n1	31.8
CCc1ccc(CN(C(=O)CCn2cc(S(N)(=O)=O)cn2)C2CC2)cc1	-10.53
O=C(O)C(F)(F)F.O=C(O)C(F)(F)F.c1cnn(CCCO[C@@H]2CC[C@H]3[C@H]2OCCN3CC2CCOCC2)c1	-30.39
COc1ccc(CN2CCn3cc(CN4CCN(C)CC4)nc3C2)cc1.O=C(O)C(F)(F)F.O=C(O)C(F)(F)F.O=C(O)C(F)(F)F	3.435
CC(C)C1SCC(=O)Nc2c1c(O)nn2C1CCCCC1 (stereo not drawn)	13.37
COC(=O)COn1c(OC)nc2ccccc2c1=O	32.68
Fc1ccccc1-c1nccnc1C1CCCNC1 (stereo not drawn)	6.685
CCn1cncc1CN1CCc2nc3sccc3c(=O)n2CC1	47.13
CCC[C@H]1CN(c2nc(CO)cs2)C[C@@H]1NC(=O)C1CCC1	52.87
Cc1cccc(-c2noc(CN3CC(n4cc(C)cn4)C3)n2)c1	51.38
O=C(NCCc1cccc(F)c1)C1(n2cnnn2)CCCCC1	18.95
Cc1c(C(=O)N2CCN(c3ccccn3)CC2)n(C)c2ccc(Cl)cc12	56.67

SMILES	Percent Effect [%]
CC(Cn1cccn1)NCc1csc(-c2ccsc2)n1 (stereo not drawn)	13.88
CC(C)CN1Cc2c(C(=O)N(C)C)ncn2-c2ccccc2S1(=O)=O	-10.19
CCOc1cccc(COC(=O)c2ccc(F)cn2)n1	26.62
CC(Nc1nc(-c2ccccc2)nc2c1CCNCC2)c1nccs1 (stereo not drawn)	28.69
N#Cc1ncn(CCC(=O)Nc2ccc(F)c(F)c2)n1	34.8
CCNC(=O)c1cc2n(n1)CCCO2	-8.867
CCn1ccc(-c2cc(NCCCOc3cccc(C)c3)nc(C)n2)n1	27.92
CCOCC1CCN(C(=O)C(c2ccccc2F)N(C)C)CC1 (stereo not drawn)	28.27
COc1ccc(C(=O)NC2CC2)c(OC)c1	29.69
O=C(NS(=O)(=O)c1cc(Cl)sc1Cl)c1cccc2c1OCCO2	1.673
Cc1nnc(C(C)N2CCCN(Cc3ccc(F)cc3)CC2)o1 (stereo not drawn)	8.155
CCCc1cnc(C)nc1N1CCC(Cn2cc(CN(C)C)nn2)CC1	18.6
COc1ccc(CCN(C)C(=O)c2cc(C(C)=O)c[nH]2)cc1OC	-7.568
Cc1cc(CN2CCN(S(=O)(=O)c3c(C)c(Cl)cc(C)c3Cl)CC2)on1	15.46
O=C(O)c1c(Cl)ncn1-c1cccc2ccccc12	19.97
NC(=O)CN1CCC(c2csc(Nc3cnccn3)n2)CC1	53.63
Cc1ccc(CN2CCOC3(CCCN(c4cccc(F)c4)C3)C2)o1.O=C(O)C(F)(F)F.O=C(O)C(F)(F)F (stereo not drawn)	65.05
Cc1noc2ncc(S(=O)(=O)N3CCCC(C)(C)CC3)cc12	49.9
O=C(NCC(O)c1ccoc1)Nc1c(F)cccc1F (stereo not drawn)	6.365
COc1ccc(CNC(C)c2ccc(Cl)c(Cl)c2)c(OC)c1OC (stereo not drawn)	81.35
COc1ccc(CN2CCC3(CC2)CCN(CC2CC2)C3=O)cc1.O=C(O)C(F)(F)F	6.492
O=C(c1cccs1)N1CCC2(CC1)CN(c1ccsc1)C(=O)CO2	16.06
CCOc1ccc(NC(=O)N2CCOC(C(N)=O)C2)cc1C (stereo not drawn)	-10.8
O=S(=O)(N1CCCCCC1)N1CCN(Cc2ccc(F)cc2Br)CC1	10.21
N#CC1COCCN1C(=O)c1ccc2[nH]ccc2c1 (stereo not drawn)	10.98

SMILES	Percent Effect [%]
CC(=O)Nc1nc(C2CCN(C(C)C)CC2)cs1	-15.97
Cn1cc(C2=NOC(C(=O)NC3(c4cccc(F)c4)CCCC3)C2)cn1 (stereo not drawn)	-24.87
Cc1ccc(C(=O)CC(SC2CCCCC2)C(=O)O)cc1 (stereo not drawn)	44.78
COCCCSc1ccc(NCc2scnc2C)cc1	22.43
CC1c2cccn2CCN1C(=O)CCCc1nc(-c2ccco2)no1 (stereo not drawn)	8.285
O=C(NCCc1cccc(Cl)c1)C1CCOCC1	10.9
CCCC(C#N)NC(=O)c1cc(Br)c2c(c1)OCCO2 (stereo not drawn)	14.39
CCC(C)(C)n1nnnc1C(c1cccs1)N1CCCCC1 (stereo not drawn)	33.43
O=C(O)c1sccc1Oc1ccc(NC(=O)C2CC2)cc1	55.89
Cc1nn(C)c(N2CCCN(C)CC2)c1CNC(=O)CC1CCCC1	23.58
COCC(=O)N1C[C@@H](c2cccc(F)c2)[C@H]2[C@H]1CCCCCN2C(C)=O	-30.92
Cc1ccc2c(c1)[C@@H](CC(=O)N(C)C)CCO2	3.607
Cn1ccnc1-c1ccc(NC[C@H]2CCc3ccccc3O2)nn1	35.04
Cc1csc(CNc2nc3c(s2)c(C)nn3C)n1	21.44
CC(C)OCCCNC(=O)CN1CCN(c2nccs2)CC1	4.56
Clc1ccc(Cc2nc(CNCCn3cccn3)cs2)cc1	60.1
COc1ccccc1CNc1ncc(-c2cc(C)no2)c(C(C)C)n1	6.538
CN(C)c1ccc(C(=O)N2CCCC2c2cnn(C)c2)cn1 (stereo not drawn)	5.002
Cc1cc2c(=O)n(CC(=O)N3CCn4cccc4C3C(C)C)cnc2s1 (stereo not drawn)	56.81
NC(=O)NC(=O)CNC1(c2ccc(Cl)cc2)CCCC1	4.44
Cc1cccc(CN2C[C@@H]3CN(C(=O)C4CCOC4)C[C@@H]3C2=O)c1 (stereo partly drawn)	4.733
COCC(C)NC(=O)CCSc1ccc(F)cc1 (stereo not drawn)	-22.42
c1ccc(OCc2nc(CNCCn3cccn3)cs2)cc1	-6.946
